Measured values as given in PubChem BioAssay AID1671202 (University of Kansas High Throughput Screening Laboratory, 2021).
Screen size: about 190,000 compounds; about 6,900 (3.6%) were called active. The list comes from a sample in which actives are over-represented; it also holds similar structures and randomly drawn compounds. Values without a mark were called inactive. No stated cut-off is given here; in the data, active means inhibition above about 50%; inactive means the rest.

Target: Huntingtin (Homo sapiens) (UniProt P42858)
Sequence (P42858 whole entry, looked up, stated change not applied): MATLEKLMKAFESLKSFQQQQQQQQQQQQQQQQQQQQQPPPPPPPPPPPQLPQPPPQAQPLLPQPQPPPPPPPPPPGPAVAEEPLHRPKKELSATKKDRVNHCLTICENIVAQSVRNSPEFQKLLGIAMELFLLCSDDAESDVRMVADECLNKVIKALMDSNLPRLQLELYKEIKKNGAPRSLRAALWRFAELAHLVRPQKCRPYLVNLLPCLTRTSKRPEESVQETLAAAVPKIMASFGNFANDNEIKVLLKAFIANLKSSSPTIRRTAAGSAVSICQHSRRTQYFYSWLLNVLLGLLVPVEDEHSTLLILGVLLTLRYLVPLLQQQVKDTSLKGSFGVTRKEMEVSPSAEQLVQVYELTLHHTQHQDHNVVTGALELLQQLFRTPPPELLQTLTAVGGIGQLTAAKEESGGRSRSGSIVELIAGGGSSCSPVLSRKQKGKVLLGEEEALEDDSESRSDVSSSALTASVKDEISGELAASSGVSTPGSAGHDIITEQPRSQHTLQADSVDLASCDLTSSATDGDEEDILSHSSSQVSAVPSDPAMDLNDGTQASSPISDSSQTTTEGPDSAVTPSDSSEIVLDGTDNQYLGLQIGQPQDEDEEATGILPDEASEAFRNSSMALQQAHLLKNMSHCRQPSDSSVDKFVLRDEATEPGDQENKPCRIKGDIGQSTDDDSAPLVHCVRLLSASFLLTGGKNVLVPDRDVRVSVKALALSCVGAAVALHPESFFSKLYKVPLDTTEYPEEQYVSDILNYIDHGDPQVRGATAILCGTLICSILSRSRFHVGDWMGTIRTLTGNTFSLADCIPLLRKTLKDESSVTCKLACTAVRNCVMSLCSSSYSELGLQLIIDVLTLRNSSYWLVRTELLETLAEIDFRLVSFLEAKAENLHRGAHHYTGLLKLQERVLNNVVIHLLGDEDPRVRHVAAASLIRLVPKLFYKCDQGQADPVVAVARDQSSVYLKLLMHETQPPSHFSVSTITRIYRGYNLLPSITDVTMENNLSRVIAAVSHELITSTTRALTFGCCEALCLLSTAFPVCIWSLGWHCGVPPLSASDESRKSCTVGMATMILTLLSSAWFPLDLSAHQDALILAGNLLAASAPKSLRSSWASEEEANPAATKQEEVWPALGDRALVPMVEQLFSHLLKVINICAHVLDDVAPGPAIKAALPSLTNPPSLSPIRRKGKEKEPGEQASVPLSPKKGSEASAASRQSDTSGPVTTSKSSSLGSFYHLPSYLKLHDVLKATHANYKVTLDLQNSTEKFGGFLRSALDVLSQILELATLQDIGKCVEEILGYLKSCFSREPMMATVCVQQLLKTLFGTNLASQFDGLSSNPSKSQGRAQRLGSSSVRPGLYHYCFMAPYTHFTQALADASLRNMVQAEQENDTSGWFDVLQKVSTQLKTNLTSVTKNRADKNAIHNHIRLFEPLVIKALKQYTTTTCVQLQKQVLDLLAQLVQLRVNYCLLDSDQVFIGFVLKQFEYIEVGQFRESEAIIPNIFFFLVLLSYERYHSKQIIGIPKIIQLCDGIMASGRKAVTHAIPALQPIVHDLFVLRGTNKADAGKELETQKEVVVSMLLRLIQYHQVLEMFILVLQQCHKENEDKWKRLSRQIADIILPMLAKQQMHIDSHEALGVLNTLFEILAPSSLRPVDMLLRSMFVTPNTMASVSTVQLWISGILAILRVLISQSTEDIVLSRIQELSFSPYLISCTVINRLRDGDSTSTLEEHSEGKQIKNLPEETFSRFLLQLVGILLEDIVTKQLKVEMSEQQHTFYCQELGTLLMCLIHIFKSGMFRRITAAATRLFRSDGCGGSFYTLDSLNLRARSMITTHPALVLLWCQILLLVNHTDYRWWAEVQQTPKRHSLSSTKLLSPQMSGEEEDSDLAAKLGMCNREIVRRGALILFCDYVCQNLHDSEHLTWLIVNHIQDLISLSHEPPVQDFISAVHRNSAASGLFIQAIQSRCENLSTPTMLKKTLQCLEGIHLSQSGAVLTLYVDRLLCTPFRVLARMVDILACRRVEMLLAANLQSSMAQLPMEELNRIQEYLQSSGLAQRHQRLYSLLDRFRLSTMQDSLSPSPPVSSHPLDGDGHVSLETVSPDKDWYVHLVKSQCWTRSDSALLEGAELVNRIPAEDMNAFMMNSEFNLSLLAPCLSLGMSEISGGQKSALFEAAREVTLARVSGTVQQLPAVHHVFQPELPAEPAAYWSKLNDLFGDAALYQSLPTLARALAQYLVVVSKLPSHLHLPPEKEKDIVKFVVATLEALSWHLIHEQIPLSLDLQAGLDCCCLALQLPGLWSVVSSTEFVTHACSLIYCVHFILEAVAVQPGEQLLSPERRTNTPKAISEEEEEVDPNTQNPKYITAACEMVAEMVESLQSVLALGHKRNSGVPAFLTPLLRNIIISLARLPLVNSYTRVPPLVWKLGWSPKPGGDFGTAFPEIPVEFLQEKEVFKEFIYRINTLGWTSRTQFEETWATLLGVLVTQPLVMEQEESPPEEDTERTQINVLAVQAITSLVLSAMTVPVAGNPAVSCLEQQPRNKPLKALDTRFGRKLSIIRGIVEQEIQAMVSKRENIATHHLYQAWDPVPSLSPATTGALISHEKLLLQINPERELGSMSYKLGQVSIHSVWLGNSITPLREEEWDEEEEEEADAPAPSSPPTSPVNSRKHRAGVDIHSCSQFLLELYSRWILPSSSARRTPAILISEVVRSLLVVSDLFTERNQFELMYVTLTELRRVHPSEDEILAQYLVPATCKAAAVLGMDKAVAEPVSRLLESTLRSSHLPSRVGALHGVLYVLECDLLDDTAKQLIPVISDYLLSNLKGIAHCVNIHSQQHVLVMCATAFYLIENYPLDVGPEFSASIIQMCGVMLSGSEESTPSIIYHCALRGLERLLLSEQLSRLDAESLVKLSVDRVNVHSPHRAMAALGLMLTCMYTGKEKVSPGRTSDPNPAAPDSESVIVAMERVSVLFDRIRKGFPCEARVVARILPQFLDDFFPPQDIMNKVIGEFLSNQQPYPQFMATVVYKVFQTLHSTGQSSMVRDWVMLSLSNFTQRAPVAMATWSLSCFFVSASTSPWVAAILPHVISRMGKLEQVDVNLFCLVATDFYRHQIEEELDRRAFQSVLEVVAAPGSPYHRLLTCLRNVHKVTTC
Test: mutant huntingtin-calmodulin interaction inhibitors – biochemical, AlphaScreen, primary screen (AID 1671202);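 further: 0% = both proteins with DMSO and 100% = one protein alone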
Conditions: AlphaScreen His-mHTT/GST-CaM binding, luminescence; at 15 µM, hits give high values

Structure (SMILES) | inhibition
COc1cc(C(CCN2CCN(c3ccccc3)CC2)c2c(OC)cc(OC)c3ccc(=O)oc23)cc(OC)c1OC (centres undefined) | 89.6% (active)
O=C(Nc1ccccc1)N1CCN(Cc2ccccc2)CC1 | -7.6%
COc1ccc(N=Cc2ccc(Cl)c([N+](=O)[O-])c2)cc1OC | 57% (active)
O=C(CSc1nc(-c2ccccc2)nc2c1CCCC2)c1ccc(O)c(O)c1 | 52% (active)
CC(CC(=O)N1CCN(c2nc3ccccc3n(C)c2=O)CC1)c1ccccc1 (centres undefined) | 3.2%
COc1ccc2c(c1)C(=O)C(C1(O)C(=O)Nc3ccccc31)CC2 (centres undefined) | 2.6%
COc1ccccc1N1CCN(C(=O)c2cc(-c3ccc(Cl)c(Cl)c3)on2)CC1 | -3%
COc1cccc(C=C2Oc3c(ccc(O)c3CN3CCN(C)CC3)C2=O)c1 | 18.1%
COc1ccc(C2CC(C(F)(F)F)n3ncc(C(=O)Nc4ccc(C)c(C)c4)c3N2)cc1OC (centres undefined) | 53% (active)
O=C(c1cccs1)N1CCN(c2cc(-c3cccnc3)[nH]n2)CC1 | -4.79%
Cc1ccc(C(=O)N2CCC(CCNS(=O)(=O)Cc3ccccc3)CC2)cc1 | 44.2%
COCc1cc(C)nc2sc(C(N)=O)c(N)c12 | -5%
CCOC(=O)c1ccc(Oc2coc3c4c(ccc3c2=O)OCN(C2CCS(=O)(=O)C2)C4)cc1 (centres undefined) | 6.6%
CCOc1ccccc1C1CC(c2ccc(Cl)cc2)Nc2nc(N)nn21 (centres undefined) | 54.2% (active)
O=C(Nc1cccc(NC(=O)c2ccccc2Cl)c1)c1ccccc1Cl | 1%
CC1CCN(CC(O)COC2CC3CCC2(C)C3(C)C)CC1 (centres undefined) | -1.1%
O=C(Nc1ccc2c(c1)CCC2)C1CC(=O)N(CCc2c[nH]c3ccc(F)cc23)C1 (centres undefined) | 53.7% (active)
O=C(c1ccccc1)c1cc(S(=O)(=O)C(F)(F)F)ccc1[N+](=O)[O-] | 34%
Cc1ccc(N2CC(c3nnc(NC(=O)CCc4ccccc4)o3)CC2=O)cc1 (centres undefined) | 0.32%
COc1ccc(C2=NN(C(C)=O)C(c3cc4cc(C)ccc4nc3Cl)C2)cc1OC (centres undefined) | -3%

Structure (SMILES) | inhibition
Oc1ccc(Nc2nc(-c3ccc(Cl)cc3Cl)nc3ccccc23)cc1 | 37.4%
COc1ccc(C)cc1NC(=O)N1CCc2c(c(COCc3ccccc3F)nn2C)C1 | 33.8%
O=C(c1cccs1)N1C[C@H](n2cc(C3CC3)nn2)[C@@H](O)C[C@@H]1c1ccccc1 | 4.1%
CCCCCCN1C[C@H](O)[C@@H](n2cc(C3CC3)nn2)C[C@@H]1c1ccc(Cl)cc1 | 72.7% (active)
O=C(NCCN1CCOCC1)C1CC(=O)N(CCc2c[nH]c3ccc(F)cc23)C1 (centres undefined) | -6.88%
Cc1cccc2[nH]c(S(=O)(=O)Cc3ccc(F)cc3Cl)nc12 | -2%
COc1ccc(C2C=C(c3ccc(C)cc3)Nc3nnnn32)cc1 (centres undefined) | -16%
Cc1cccc2c(C(=O)N3CCOCC3)cc(-c3ccccc3)nc12 | 26.2%
CCOc1cccc(CN2CCc3nc(Nc4ccc(OC)cc4)ncc3C2)c1 | -0.89%
CCNc1cc(N2CCC(CCC(=O)NCC(C)C)CC2)ncn1 | 0.14%
COc1ccc(CC(=O)N2CCc3c(c(C(=O)NCc4cccc(C)c4)nn3C)C2)cc1 | 40.5%
CN(C)c1ncccc1C(=O)Nc1ccccc1F | -5.3%
O=C1C2C3C=CC(C4CC34)C2C(=O)N1CC1CCCO1 (centres undefined) | 0.3%
Cc1cccc(CNC(=O)c2cc(C(C)C)n3nccc3n2)c1 | -134%
CN(C)CCNC(=O)c1cc2n(n1)CCCN(Cc1cccc(F)c1)C2=O | -3.78%
CCOc1cccc2c1OC(c1cccc(OC)c1OC)N1N=C(c3ccc(C)o3)CC21 (centres undefined) | 67% (active)
COc1ccccc1N1CCN(C(=O)C(c2ccccc2)c2ccccc2)CC1 | 38.2%
COc1ccc(NC(=O)N2CCC(CCOc3ccccc3)CC2)cc1 | 3.99%
COc1ccc(N2C(=O)C3CCCN3C2c2cc(OC)c(OC)cc2OC)cc1 (centres undefined) | -4.26%
CN1CCCN(C(=O)C2COC3(CCCCC3)N2C(=O)c2ccccc2)CC1 (centres undefined) | 1.3%

Structure (SMILES) | inhibition
COc1ccc(OCc2noc(-c3cccc(F)c3)n2)cc1 | -9.7%
Cc1c(NC(=O)c2c([N+](=O)[O-])cnn2C)c(=O)n(-c2ccccc2)n1C | -3%
O=C(C1CCCN(Cc2c[nH]c3ccccc23)C1)N1CCCCCC1 (centres undefined) | 11.1%
Cc1ccc(OCC(O)CN2CCCC2)cc1C (centres undefined) | 1.8%
Clc1ncnc2sc3c(c12)CCCCC3 | -7.58%
CCC(Sc1nc2n[nH]c(C)c2c(=N)n1-c1ccc(Br)cc1)C(=O)NCCOC (centres undefined) | 75% (active)
O=C(NC(Nc1cccc([N+](=O)[O-])c1)C(Cl)(Cl)Cl)c1ccc(Br)cc1 (centres undefined) | 76% (active)
Cc1ccc(C2=CC(c3ccc(C)cc3)n3nc(CCCO)nc3N2)cc1 (centres undefined) | 24%
COc1ccc(CCNc2nc(C)nc3sc(C)cc23)cc1OC | 0%
COCCCNC(=O)c1c(NC(=O)c2ccccc2Cl)sc2c1CCCC2 | -17.4%
CC1=C(C(=O)Nc2ccc(Cl)cc2)C(c2ccc(Cl)cc2Cl)n2ncnc2N1 (centres undefined) | 59% (active)
Cc1cc(Cl)ccc1OCC(=O)NCCc1nc2ccccc2[nH]1 | 19%
COc1ccc(OC)c(C2C3=C(CC(C)(C)CC3=O)Nc3ccccc3N2C(C)=O)c1 (centres undefined) | 8.9%
CCOc1ccccc1C(=O)NCc1nnc2n1CCCC2 | 0.6%
COc1cccc(-c2nc(C3CCN(S(=O)(=O)c4cccc(Cl)c4C)CC3)no2)c1 | -1.63%
Cc1cc(C(=O)Nc2ccccc2)nc2ccnn12 | -10.8%
COc1ccc(C(CC(=O)N2CCN(c3ccccc3)CC2)c2c(O)cc(OC)cc2OC)cc1 (centres undefined) | 34.4%
O=C(Nc1c2c(nn1-c1ccc(Cl)cc1)CSC2)c1cccc(Br)c1 | 50% (active)
O=C(Cc1c(C(=O)O)[nH]c2ccc(Cl)cc12)Nc1cccc(Cl)c1 | 14%
